# Screening results deposited in PubChem by National Center for Advancing Translational Sciences (NCATS).
# This is a sample that favours compounds with a hit; in the whole collection about 0.43% have one here.
# GAA inh – qHTS Assay for Inhibitors of Human alpha-Glucosidase as a Potential Chaperone Treatment of Pompe Disease. 200,000 compounds, 0.005% hits. Potency, µM (top dose mostly 76.9 µM), without a hit: at the highest dose activity change, negative = inhibition, actives largely listed as inhibitors. Lysosomal alpha-glucosidase (Homo sapiens), P10253. purified human GAA, 4-MU-alpha-glucoside fluorescence;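 note: potency is the fitted concentration of half-maximal effect; plate controls were uninhibited enzyme wells for no effect and no-enzyme background for full effect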
#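 Endpoint fluorogenic read: 20 min room-temperature reaction of 4 nM human alpha-glucosidase with 400 uM 4-methylumbelliferyl-alpha-D-pyranoside, pH 5.0, quenched with 1M NaOH/1M glycine pH 10. AC50 from Hill modeling.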
# N370S GC mod – qHTS Assay for Inhibitors and Activators of N370S glucocerebrosidase as a Potential Chaperone Treatment of Gaucher Disease | Lysosomal acid glucosylceramidase (Homo sapiens), P04062 | N370S GC spleen homogenate, 4MU-glucoside fluorescence | Potency, µM (titrated, usually from 59.4 µM), without a hit: at the top dose activity change, negative = inhibition, usual class: inhibitors | 330,000 compounds, 0.092% hits | AID 2101, 2009;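 note: potency is the fitted concentration of half-maximal effect; 0% = full enzyme activity and -100% = no enzyme basal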
# GAA spleen mod – qHTS Assay for Inhibitors and Activators of Human alpha-Glucosidase From Spleen Homogenate; Potency, µM (doses to about 79.9 µM), for the others: top-dose activity change, negative = inhibition, hits mostly inhibitors; 240,000 compounds, 0.006% hits; AID 2112, 2009; human spleen homogenate, 4-MU-alpha-glucoside fluorescence; Lysosomal alpha-glucosidase (Homo sapiens), P10253;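 note: potency is the fitted concentration of half-maximal effect; 0% = enzyme with vehicle and -100% = no enzyme basal signal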
#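 Compounds were titrated against alpha-glucosidase in spleen homogenate at pH 5.0, with 1 mM 4-methylumbelliferyl substrate for 40 min at 37 C. Reactions were quenched with pH 10 NaOH/glycine and fluorescence measured.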
# GAA glycogen mod – qHTS Assay for Inhibitors and Activators of Human alpha-Glucosidase Cleavage of Glycogen | Lysosomal alpha-glucosidase (Homo sapiens), P10253 | recombinant GAA, glycogen substrate, Amplex Red glucose oxidase fluorescence | Potency, µM (titrated, usually from 76.4 µM), for inactives: top-dose activity change, negative = inhibition, actives largely listed as inhibitors | 300,000 compounds, 0.38% hits | AID 2100, 2009;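 note: potency is the fitted concentration of half-maximal effect; 0% = full enzyme reaction and -100% = no-enzyme basal signal; the screen sought inhibitors and activators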
#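 Natural-substrate format: glycogen cleavage by 4 nM human enzyme, glucose read by Amplex Red coupling (Ex 573, Em 610 nm). Normalized to enzyme and no-enzyme controls.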
# GLA inh pH 4.5 – qHTS Assay for Inhibitors of Human alpha-Galactosidase at pH 4.5; Alpha-galactosidase A (Homo sapiens), P06280; purified enzyme, 4-MU-alpha-Gal fluorescence, pH 4.5; activity change, negative = inhibition, % at 105 µM; 230,000 tested, under 10 active; AID 1467, 2008;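 note: 0% = full activity with enzyme and -100% = basal without enzyme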
# aGal spleen mod – qHTS Assay for Inhibitors and Activators of Human alpha-Galactosidase From Spleen Homogenate. 240,000 compounds, 0.008% hits. Alpha-galactosidase A (Homo sapiens), P06280. Potency, µM (top dose mostly 80 µM), inactives show top-dose activity change, negative = inhibition, hits mostly inhibitors. AID 2107, 2009. human spleen homogenate, 4MU-alpha-Gal fluorescence, 40 min;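 note: potency is the fitted concentration of half-maximal effect; 0% = enzyme with vehicle and -100% = no enzyme basal signal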
# Target sequence (P06280 32-429 limits assumed): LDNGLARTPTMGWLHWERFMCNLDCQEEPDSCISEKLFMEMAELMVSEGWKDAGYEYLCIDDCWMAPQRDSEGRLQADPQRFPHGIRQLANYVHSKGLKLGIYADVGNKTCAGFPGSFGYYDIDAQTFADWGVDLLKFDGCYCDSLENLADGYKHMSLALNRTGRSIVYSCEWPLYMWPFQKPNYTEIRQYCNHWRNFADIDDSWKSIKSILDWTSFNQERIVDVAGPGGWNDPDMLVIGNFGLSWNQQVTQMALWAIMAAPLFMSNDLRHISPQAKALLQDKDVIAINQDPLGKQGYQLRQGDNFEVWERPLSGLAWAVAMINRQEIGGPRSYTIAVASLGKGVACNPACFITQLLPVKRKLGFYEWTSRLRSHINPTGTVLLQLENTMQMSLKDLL
#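 Human spleen homogenate (1 ug) was the enzyme source, with 4-methylumbelliferyl-alpha-D-galactopyranoside (1 mM final) in pH 5.0 citrate buffer with 0.01% Tween-20. Compounds were titrated; after 40 min at 37C, NaOH/glycine stop, 4-MU fluorescence read; AC50 from Hill fits.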
# * = called active by the depositor; ? = inconclusive; . = not tested or not shown; ! = not confirmed by another sample; [ ] = remark or other dose. Calls come from the whole dose curve; as a rule, active = well fitted curve in the direction sought with a large enough effect; inconclusive = small, poorly fitted or top-dose-only effect, or another doubt; inactive = no such curve, though single readings can be large; an effect the other way counts as inactive or inconclusive.
SMILES,GAA inh,N370S GC mod,GAA spleen mod,GAA glycogen mod,GLA inh pH 4.5,aGal spleen mod
Cc1nnc(N/N=C/c2c(O)n(-c3cccc(C(F)(F)F)c3)c(=O)c3ccccc23)[nH]c1=O,-2%,-11%,-3%,25µM*,-4,-7%
O=c1[nH]c2cc([N+](=O)[O-])c([N+](=O)[O-])cc2[nH]c1=O,-11%,8.9µM*,-6%,-6%,-9,11%
CCOC(=O)CNc1c(-c2ccccc2)nc2ccc(Cl)cn12,-2%,7%,0%,4.5µM*,7,18%
O[C@@H]1COC2[C@@H](O)CO[C@@H]21 (stereo partly drawn),.,-2%,2%,.,.,-15%
CC1CCC/C(=C\Nc2ccc(O)cc2)C1=O (stereo not drawn),-9%,-23%,0%,14µM*,1,7%
C=CCC(C)(O)c1cccc(Br)c1 (stereo not drawn),.,2%,-2%,.,-5,9%
COc1ccc(OC)c(C2=Nn3c(nnc3-c3cccc(OC)c3OC)SC2)c1,.,-16%,8%,.,.,-2%
CC(C)c1cc(C(C)C)c(S(=O)(=O)Nc2cccc3cccnc23)c(C(C)C)c1,.,-3%,8%,.,.,0%
O=C(O)c1cc(=O)c2cc(Cl)ccc2[nH]1,.,-7%,-3%,.,.,10%
Cc1ccc(-c2nc3ncccn3c2Nc2ccc3c(c2)OCCO3)o1,-3%,-2%,-4%,14µM*,-3,4%
O=C(O)c1ccccc1-c1ccccc1C(=O)Nc1ccc(F)cc1,.,-1%,.,-1%,.,.
C(=N\Nc1nc2ccccc2[nH]1)/c1ccc2c(c1)OCCO2,-9%,-5%,1%,13µM*,-10,-7%
Cc1ccc(S(=O)(=O)Nc2c(C(=O)O)[nH]c3ccccc23)cc1C,.,4%,.,?,.,.
COc1ccc(/C=N\NC(=O)C2=NNC(=O)C2C)cc1 (stereo not drawn),5%,-4%,-8%,28µM*,10,-16%
Cc1ccccc1Nc1c(N)c(=O)oc2ccccc12,3%,-3%,-4%,18µM*,-7,-2%
O=C(CN1CCN(c2ccc(O)cc2)CC1)N1CCc2ccccc21,.,-10%,.,5µM*,.,.
CN1CCc2cc(O)c(O)cc2C1Cc1ccc(O)c(O)c1 (stereo not drawn),.,-10%,3%,.,.,-10%
CO[Si](CCCNCCC[Si](OC)(OC)OC)(OC)OC,.,11%,2%,.,.,10%
Nc1cc(C(=O)O)ccc1Nc1ccc(F)c(F)c1,-6%,-4%,3%,12µM*,0,5%
C#CCOCCOCCOCCNc1nc(N2CCN(C(=O)CCCCCCCCCCNC(=O)[C@H]([C@@H](C)CC)n3cc(CCCCN=C(N)N)nn3)CC2)nc(N2CCN(C(=O)CCCCCCCCCCNC(=O)[C@H](CCCN=C(N)N)n3cc(C[C@@H](C)CC)nn3)CC2)n1,.,8.9µM*,.,.,.,.
Cc1ccc(S(=O)(=O)N/N=C/c2ccc(O)cc2O)cc1[N+](=O)[O-],.,8%,-1%,25µM*,2,6%
Oc1ccc(Nc2nc(-c3ccc4ccccc4c3)cs2)cc1,?,?,10%,5.6µM*,2,10%
O=C1NC(=O)C(Cc2ccc(OCCN3COc4ccccc4C3=O)cc2)S1 (stereo not drawn),.,8%,-4%,.,.,4%
COC(=O)/C=C/c1cc(O)ccc1O,.,-3%,-5%,.,.,-23%
CO[C@@H]1COC(=O)[C@@H](CCSC)NC(=O)C/C=C\[C@@H](C)COC(=O)[C@H](C)NC(=O)C/C=C\[C@H]1C,.,-2%[12.8 µM],-3%[17.4 µM],.,.,-7%[17.5 µM]
SMILES,GAA inh,N370S GC mod,GAA spleen mod,GAA glycogen mod,GLA inh pH 4.5,aGal spleen mod
Cc1c(NCc2cc(Cl)cc(Cl)c2O)c(=O)n(-c2ccccc2)n1C,-13%,8%,-2%,10µM*,-4,2%
Cc1ccc(OC2C(O)COC2/C=C/C#Cc2ccc(C(C)(C)C)cc2)cc1 (stereo not drawn),.,2%[12.8 µM],3%[17.4 µM],.,.,14%[17.5 µM]
CCCCCCCCCCN1CCOCCOCCN(CCCCCCCCCC)CCOCCOCC1,.,-1%,3%,.,.,8%
CCOC(=O)/C=C/C(=O)OCC(=O)Nc1ccc(Cl)cn1,3%,3%,-1%,4%,-8,-21%
Nc1nc(-c2ccccc2)c(-c2ccccc2)s1,8%,5%,-10%,-11%,-1,5%
C1CCc2nnc(-c3nnc4n3CCCCC4)n2CC1,-1%,-2%,-14%,4%,0,-5%
COc1ccc(NC(=S)NNC(=S)Nc2cccc(C(F)(F)F)c2)cc1,-6%,-19%,4%,4.5µM*,-12,-5%
CC[C@H](C)[C@H](NC(=O)[C@H](CCC(=O)O)NC(=O)[C@H](CO)NC(=O)[C@@H](NC(=O)[C@H](C)N)C(C)C)C(=O)N[C@@H](CCC(N)=O)C(=O)N[C@@H](CC(C)C)C(=O)N[C@@H](CCSC)C(=O)N[C@@H](Cc1cnc[nH]1)C(=O)N[C@@H](CC(N)=O)C(=O)N[C@@H](CC(C)C)C(=O)NCC(=O)N[C@@H](CCCCN)C(=O)N[C@@H](Cc1cnc[nH]1)C(=O)N[C@@H](CC(C)C)C(=O)N[C@@H](C)C(=O)N[C@@H](CO)C(=O)N[C@H](C(=O)N[C@@H](CCC(=O)O)C(=O)N[C@@H](CCCNC(=N)N)C(=O)N[C@@H](CCSC)C(=O)N[C@@H](CCC(N)=O)C(=O)N[C@@H](Cc1c[nH]c2ccccc12)C(=O)N[C@@H](CC(C)C)C(=O)N[C@@H](CCCNC(=N)N)C(=O)N[C@@H](CCCCN)C(=O)N[C@@H](CCCCN)C(=O)N[C@@H](CC(C)C)C(=O)N[C@@H](CCC(N)=O)C(=O)N[C@@H](CC(=O)O)C(=O)N[C@H](C(=O)N[C@@H](Cc1cnc[nH]1)C(=O)N[C@@H](CC(N)=O)C(=O)N[C@@H](Cc1ccccc1)C(=O)O)C(C)C)C(C)C,.,-5%,-1%,.,.,-6%
NC(=S)N/N=C1/CCSc2ccc3ccccc3c21,-15%,?,-7%,28µM*,-14,5%
CCc1cc2c(Nc3ccccc3O)nc(C)nc2s1,.,-4%,.,-18%[15.3 µM],.,.
COc1cccc(-c2nnc3n2N=C(c2ccccc2OC)CS3)c1,.,2%,13%,.,.,10%
Oc1ccc(Br)cc1/C=N/Nc1ncc(-c2ccccc2)cn1,2%,-1%,1%,5%,-1,3%
COc1ccc(CNc2ccnc(-c3ccccc3Cl)n2)c(OC)c1,.,4.5µM*,-10%,.,.,?
C1=Cc2ccccc2Nc2ccccc21,.,3%,-9%,16µM*,1,4%
CCCCCC1(C)NC(=S)N(c2ccccc2)N1 (stereo not drawn),-4%,-5%,-2%,35µM*,-3,0%
C/C=C1\COC(C(=O)NCCN2CCOCC2)(C(F)(F)F)C=C1C=C(C)C (stereo not drawn),.,14µM*,-3%,.,.,2%
